# Assay outcomes deposited in PubChem BioAssay by Broad Institute.
# This is one part of a sample in which hits are shown more often than they occur.
# MITF inh: MITF inhibition. TRPM1 promoter luciferase, luminescence, 24 h. inhibition, % (test concentration not listed). 37,000 compounds, 0.28% hits; in the data active = inhibition above about 85%;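 note: human melanocyte line stably carrying TRPM1 promoter luciferase reporter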
# Hedgehog inh: blocks Sonic Hedgehog signaling; Shh-LIGHT2 Gli-luciferase reporter, 30 h; 22,000 compounds, 2.1% hits; AID 2313; inhibition, % (no concentration beside the values);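 active = mean inhibition across valid replicates above about 65%, limit read from the data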;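 note: pathway switched on by Shh-conditioned medium diluted 1 in 25 in low serum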
# BJeLR viab HTS: compounds reducing viability of BJeLR cells | AID 2275 | viability loss activity score, % (no concentration beside the values) | BJeLR fibroblasts viability, CellTiterGlo ATP luminescence, 48 h; HRASV12, hTERT and SV40 LT/ST transformed | 30,000 compounds, 0.64% hits; in the data active = viability loss activity score above about 50%;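 note: higher score means fewer live cells and less ATP luminescence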
# Numbers stand for hits; - = inactive; . = no result given.
SMILES,MITF inh,Hedgehog inh,BJeLR viab HTS
O=C(NC(=S)Nc1ccc(Nc2ccccc2)cc1)c1ccco1,.,.,-
C[C@H](CO)N1C[C@H](C)[C@@H](CN(C)Cc2ccc(Cl)c(Cl)c2)Oc2c(NS(=O)(=O)c3ccc(F)cc3)cccc2C1=O,-,-,-
CCN1C(C(=O)c2ccccc2)C(=O)c2ccccc2S1(=O)=O (configuration not stated),.,.,-
Cc1[nH]n(-c2ccccc2)c(=O)c1C=Nc1ccc(O)cc1,.,.,-
CCC(Sc1nnnn1-c1ccccc1)C(=O)Nc1sc2c(c1C#N)CCCC2 (configuration not stated),-,68,-
C[C@@H]1CN([C@H](C)CO)C(=O)Cc2cc(N(C)C)ccc2O[C@H]1CN(C)S(=O)(=O)c1cccs1,-,-,.
C[C@@H]1CN([C@H](C)CO)C(=O)c2cccc(NC(=O)NC3CCCCC3)c2O[C@H]1CN(C)S(=O)(=O)c1ccc(F)cc1,-,-,-
COc1ccc(S(=O)(=O)N(C)C[C@@H]2Oc3c(NC(=O)Nc4ccc(F)cc4)cccc3C(=O)N([C@@H](C)CO)C[C@@H]2C)cc1,-,86,-
C[C@H]1CN([C@@H](C)CO)C(=O)Cc2cc(NC(=O)C3CCCCC3)ccc2O[C@H]1CN(C)CC1CCCCC1,-,-,.
CCC(=O)c1cn(S(=O)(=O)c2ccc(C)cc2)c2ccccc12,.,.,-
CCc1nc2ccccc2n1CCC(N)=O,.,.,-
COc1ccc(OC)c(-n2c(=S)[nH]c3cc(C(=O)NCc4ccc(F)cc4)ccc3c2=O)c1,-,77,-
CCOc1ccc(NC(=O)c2cc3ccccc3o2)cc1,.,.,-
C[C@@H]1CN([C@H](C)CO)C(=O)Cc2cc(NC(=O)C3CCCCC3)ccc2O[C@@H]1CN(C)CC1CCCCC1,-,76,.
CC(C)Cc1cc(C(=O)NC2CCCCC2)no1,.,.,-
O=C(Cn1ccc2ccccc2c1=O)NC1CCCCC1,.,.,-
COC(=O)Cn1c(=N)n(C)c2ccccc21,.,.,-
O=C(O)c1ccc(N2N=C(C(F)(F)F)/C(=C/c3ccc(OC(=O)c4cccs4)cc3)C2=O)cc1,.,.,-
C[C@H]1CN([C@@H](C)CO)C(=O)c2cccc(NC(=O)C3CC3)c2O[C@H]1CN(C)S(=O)(=O)c1ccc(Cl)cc1,-,90,-
Cc1ccc(S(=O)(=O)N(C)C[C@@H]2Oc3c(NS(=O)(=O)c4c(C)noc4C)cccc3C(=O)N([C@@H](C)CO)C[C@@H]2C)cc1,-,89,-
CCOC(=O)NC1(Nc2ccccc2Cl)Oc2ccccc2O1,.,.,-
CC(=O)OC[C@]12[C@H](OC(C)=O)[C@H](OC(C)=O)[C@@H]3[C@@H](OC(C)=O)[C@@]14O[C@@]3(C)COC(=O)c1ncccc1CC[C@H](C)C(=O)O[C@@H]([C@H](O)[C@@H]2OC(=O)c1ccccc1)[C@]4(C)O,-,-,51
O=C(NCCc1ccsc1)c1cc2c(s1)-c1ccccc1OC2,.,.,-
COc1ccc(NC(=O)c2cc(-c3ccccn3)nc3c(C)cc(C)cc23)c([N+](=O)[O-])c1,87,.,.
COc1ccccc1OCC(=O)Nc1cccc(-c2nnc(-c3ccccc3)o2)c1,-,.,.
SMILES,MITF inh,Hedgehog inh,BJeLR viab HTS
C=CCOc1nc(F)c(Cl)c2c1Oc1cc(Br)c(Br)cc1O2,.,.,-
COc1ccc(NC(=O)Nc2cccc3c2O[C@@H](CN(C)S(=O)(=O)c2ccc(F)cc2)[C@H](C)CN([C@@H](C)CO)C3=O)cc1,-,-,-
COc1ccc(-c2nc3c(c(SCC(N)=O)n2)Cc2ccccc2O3)cc1,.,.,-
COc1ccc(-c2coc3cc(O)ccc3c2=O)cc1,-,-,-
O=C(NC1Cc2ccccc2C1)c1ccc(Oc2cc(Cl)cc(Cl)c2)o1,.,.,-
O=C(NCc1nnc(SCC(=O)N2CCCCC2)o1)c1cccs1,.,.,-
COCC(=O)N1N=C(c2cccc(NS(C)(=O)=O)c2)CC1c1ccccc1C (configuration not stated),.,.,-
Cc1noc(C)c1S(=O)(=O)Nc1cccc2c1O[C@@H](CN(C)S(=O)(=O)c1ccc(Cl)cc1)[C@@H](C)CN([C@H](C)CO)C2=O,-,67,-
O=C(Cn1nc(-c2ccc(Cl)cc2)c2ccccc2c1=O)Nc1cccc2ccccc12,.,.,-
COc1ccc(NC(=O)Nc2cccc3c2O[C@@H](CN(C)S(=O)(=O)c2ccc(F)cc2)[C@@H](C)CN([C@H](C)CO)C3=O)cc1,-,-,-
C[C@@H]1CN([C@@H](C)CO)C(=O)Cc2cc(NC(=O)Nc3ccccc3)ccc2O[C@@H]1CN(C)Cc1ccc2c(c1)OCO2,-,-,.
CCOC(=O)c1cnc(N2CCOCC2)nc1N,-,-,-
COc1ccc(NC(=O)Nc2cccc3c2O[C@H](CN(C)S(=O)(=O)c2ccc(Cl)cc2)[C@@H](C)CN([C@H](C)CO)C3=O)cc1,-,-,-
COC(=O)CC(O)(CCCC(C)(C)O)C(=O)O[C@@H]1C(OC)=C[C@]23CCCN2CCc2cc4c(cc2[C@@H]13)OCO4 (some centres not stated),93,104,.
CCC(Sc1nnc(N)s1)C(=O)Nc1sc2c(c1C#N)CCCC2 (configuration not stated),-,.,.
CC(C)NC(=O)N(C)C[C@H]1Oc2c(NC(=O)NC3CCCCC3)cccc2C(=O)N([C@H](C)CO)C[C@H]1C,-,69,-
O=C(O[C@H]1[C@H](Oc2ccccc2COC(=O)C2(O)C=CCCC2=O)O[C@H](CO)[C@@H](O)[C@@H]1O)c1ccccc1 (some centres not stated),-,-,58
Cc1ccc(S(=O)(=O)Nc2cccc3c2O[C@@H](CN(C)Cc2ccc(Cl)c(Cl)c2)[C@@H](C)CN([C@H](C)CO)C3=O)cc1,-,113,-
COc1ccc(CC(=O)Nc2cccc(-c3nnc(-c4ccc(C)cc4)o3)c2)cc1OC,101,.,.
Cc1ccc(S(=O)(=O)N(C)C[C@@H]2Oc3c(NC(=O)NC4CCCCC4)cccc3C(=O)N([C@H](C)CO)C[C@@H]2C)cc1,-,107,-
CCN(CC)C(=O)Cc1noc2ccccc12,.,.,-
O=C(Nc1ccc2nn(-c3ccccc3)nc2c1)C(c1ccccc1)c1ccccc1,.,.,-
Cc1ccc(S(=O)(=O)N(C)C[C@@H]2Oc3c(NC(=O)Nc4ccccc4)cccc3C(=O)N([C@H](C)CO)C[C@@H]2C)cc1,-,121,-
O=C(NCc1ccccc1)C1CCCN(S(=O)(=O)N2CCCCCC2)C1 (configuration not stated),.,.,-
COc1ccc(NC(=O)Nc2cccc3c2O[C@H](CN(C)S(=O)(=O)c2ccccc2)[C@H](C)CN([C@H](C)CO)C3=O)cc1,-,75,-
COc1ccc(NC(=O)Nc2cccc3c2O[C@@H](CN(C)S(=O)(=O)c2ccccc2)[C@H](C)CN([C@H](C)CO)C3=O)cc1,-,-,-
COc1ccc(Cc2nnc(SCC(=O)C(C)(C)C)n2-c2ccc(F)cc2)cc1OC,.,.,-
N#Cc1c(SCC(=O)c2ccc(F)cc2)nsc1SCC(=O)c1ccc(F)cc1,-,81,-
O=C1OC2C(C(=O)O)Sc3c(sc(=O)n3-c3ccccc3)C2c2cc(Br)ccc21 (configuration not stated),.,.,-
